# Results filed as inconclusive are left out. Where a call stands in place of a potency, no number is given. Unmarked numbers belong to inactive results. Activity calls are given as the source filed them. Calls come from the whole dose curve; as a rule, active = well fitted cell-killing curve with a large enough effect in the repeat runs; inconclusive = weak or mixed curves, or effect the other way; inactive = flat fitted curve, though single readings scatter.
# Test: qHTS RealTime-Glo MT Cell Viability Assay in HEK293 cells - 0 hour (AID 1224880); note: top concentration of the series differs between compounds; nearly all actives have a fitted effect of over 45% in size
# Details: RealTime-Glo luminescence; series mostly up to 76.8 µM; activity change, negative = cytotoxicity: at the top concentration
# Description: U.S. Tox21 Program National Center for Advancing Translational Sciences [NCATS] NIH Chemical Genomics Center [NCGC] U.S. Environmental Protection Agency [EPA] National Institutes of Environmental Health Sciences [NIEHS] National Toxicology Program [NTP] U.S. Food and Drug Administration [FDA] Tox21 Assay Overview: Measure of cell viability is critical in the cell-base assay. Analysis of cell viability is necessary for the characterization of cell responses to cytotoxic drugs and environmental stress. A RealTime-Glo MT Cell Viability Assay to monitor cell viability in real time of continues cell culture during 40 hours of compound treatment was used to screen Tox21 10K library compounds in Hek293 cells. The RealTime-Glo MT Cell Viability Assay is a nonlytic, homogeneous, bioluminescent method to measure cell viability in real time using a simple, plate-based method. The assay involves adding NanoLuc luciferase and a cell-permeant prosubstrate to cells in culture. Viable cells reduce the proprietary prosubstrate to generate a substrate for NanoLuc luciferase. This substrate diffuses from cells into the surrounding culture medium, where it is rapidly used by the NanoLuc Enzyme to produce a luminescent signal. The signal correlates with the number of viable cells, making the assay well suited for cytotoxicity studies.
# Tox21 Assay Protocol Summary: The mixture of Hek293 cell suspension and reagents were dispensed at 600cells/6 ul/well in 1536-well tissue culture treated black solid bottom plates using a Multidrop dispenser. After the assay plates were incubated at a 37 C/5% CO2 incubator for 5 hours, 23 nL of compounds dissolved in DMSO, positive and negative controls was transferred to the assay plate by a pintool work station. The plates were incubated at 37 C for 40 hours. The luminescence intensity were measured at 0h, 8h, 16h, 24h, 32h and 40h time points using ViewLux plate reader during compound treatment.
SMILES,"activity change, negative = cytotoxicity",Potency
O=CC(=O)c1ccccc1,-7.93%,
CN(N=O)C(=O)N[C@@H]1[C@@H](O)[C@H](O)[C@@H](CO)O[C@@H]1O,,inactive
Cn1c(=O)c2c(ncn2C)n(C)c1=O,,inactive
CCCCCCCCCCCC[N+](C)(C)Cc1ccccc1,,inactive
CN1[C@@H]2CC(OC(=O)[C@H](CO)c3ccccc3)C[C@H]1[C@@H]1O[C@@H]12 (stereo not given in full),,inactive
CCCCC(CC)C(=O)O (stereo not given),,inactive
C=C(C)C(=O)OCC(C)O (stereo not given),,inactive
C1=CC2C3C=CC(C3)C2C1 (stereo not given),5.45%,
CCCCOC(=O)c1ccc(O)cc1,,inactive
CC(=O)CCC(=O)O,,inactive
O=C(Nc1ncc([N+](=O)[O-])s1)c1cccs1,-8.8% [at 35.3 µM],
CCOC(N)=O,,inactive
CCCC[P+](CCCC)(CCCC)CCCC,,inactive
CCCCNC(=O)NS(=O)(=O)c1ccc(C)cc1,,inactive
CN1CCC[C@H]1c1cccnc1,,inactive
O=C1c2c(O)cccc2Cc2cccc(O)c21,,inactive
Oc1ccccc1,,inactive
C=CCc1ccc(O)c(OC)c1,,inactive
CC(O)(P(=O)(O)O)P(=O)(O)O,,inactive
CCCc1cc(=O)[nH]c(=S)[nH]1,,inactive

SMILES,"activity change, negative = cytotoxicity",Potency
OC[C@H]1O[C@H](O[C@]2(CCl)O[C@H](CCl)[C@@H](O)[C@@H]2O)[C@H](O)[C@@H](O)[C@H]1Cl,,inactive
CC1(C)O[C@@H]2C[C@H]3[C@@H]4CCC5=CC(=O)C=C[C@]5(C)[C@@]4(F)[C@@H](O)C[C@]3(C)[C@]2(C(=O)CO)O1,,inactive
CCN(Cc1c(F)cccc1Cl)c1c([N+](=O)[O-])cc(C(F)(F)F)cc1[N+](=O)[O-],-3.39%,
CCCCCCCC(=O)OCC(COC(=O)CCCCCCC)OC(=O)CCCCCCC,,inactive
CC(C)C(=O)Nc1ccc([N+](=O)[O-])c(C(F)(F)F)c1,,inactive
CC(C)NCC(O)c1ccc(O)c(O)c1 (stereo not given),,inactive
COc1cccc(O)c1O,-1.4%,
CS(=O)(=O)OCCCCOS(C)(=O)=O,,inactive
Cc1cc(=O)oc2cc(O)ccc12,,inactive
O=C(O)c1ccccc1,,inactive
CNNCc1ccc(C(=O)NC(C)C)cc1,,inactive
O=c1[nH]cc(F)c(=O)[nH]1,,inactive
CN(C)CCOC(c1ccccc1)c1ccccc1,,inactive
Cc1cn([C@H]2C=C[C@@H](CO)O2)c(=O)[nH]c1=O,,inactive
CC12CCC(CC1)C(C)(C)O2,,inactive
NC1CCCCC1,,inactive
O=S1(=O)OC(c2ccc(O)cc2)(c2ccc(O)cc2)c2ccccc21,-10.6%,
NC(=O)c1cccnc1,,inactive
COc1ccc2cc(S(=O)(=O)N[C@H](CC(=O)N[C@H](Cc3ccc(CN4[C@H](C)CCC[C@@H]4C)cc3)C(=O)N(C)C(C)C)c3ccc4c(c3)OCO4)ccc2c1,-19.7%,
CN1CCc2cccc3c2[C@H]1Cc1ccc(O)c(O)c1-3,,inactive

# Reference: PubChem BioAssay (Tox21)
